# An excerpt weighted towards active compounds, which were near 2.4% of everything screened.
# ASK1 primary = human ASK1 kinase inhibition, primary screen | Q99683 | AlphaScreen MKK6 phosphorylation by ASK1, luminescence | inhibition, % at 7.44 µM | actives 0.99% (n = 22,000) | AID 1159602; in the data active means inhibition above about 35%;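 further: 0% = median of compound wells and 100% = no enzyme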
# ULK1 inh = blocks human autophagy kinase ULK1; O75385; inhibition, % at 5.96 µM; AID 1259251; AlphaScreen Atg13 phosphorylation by ULK1, luminescence; actives 1.9% (n = 30,000); in the data active means inhibition above about 43%;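 further: 0% = median of compound wells and 100% = no enzyme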
# Target sequence (O75385 whole entry, looked up): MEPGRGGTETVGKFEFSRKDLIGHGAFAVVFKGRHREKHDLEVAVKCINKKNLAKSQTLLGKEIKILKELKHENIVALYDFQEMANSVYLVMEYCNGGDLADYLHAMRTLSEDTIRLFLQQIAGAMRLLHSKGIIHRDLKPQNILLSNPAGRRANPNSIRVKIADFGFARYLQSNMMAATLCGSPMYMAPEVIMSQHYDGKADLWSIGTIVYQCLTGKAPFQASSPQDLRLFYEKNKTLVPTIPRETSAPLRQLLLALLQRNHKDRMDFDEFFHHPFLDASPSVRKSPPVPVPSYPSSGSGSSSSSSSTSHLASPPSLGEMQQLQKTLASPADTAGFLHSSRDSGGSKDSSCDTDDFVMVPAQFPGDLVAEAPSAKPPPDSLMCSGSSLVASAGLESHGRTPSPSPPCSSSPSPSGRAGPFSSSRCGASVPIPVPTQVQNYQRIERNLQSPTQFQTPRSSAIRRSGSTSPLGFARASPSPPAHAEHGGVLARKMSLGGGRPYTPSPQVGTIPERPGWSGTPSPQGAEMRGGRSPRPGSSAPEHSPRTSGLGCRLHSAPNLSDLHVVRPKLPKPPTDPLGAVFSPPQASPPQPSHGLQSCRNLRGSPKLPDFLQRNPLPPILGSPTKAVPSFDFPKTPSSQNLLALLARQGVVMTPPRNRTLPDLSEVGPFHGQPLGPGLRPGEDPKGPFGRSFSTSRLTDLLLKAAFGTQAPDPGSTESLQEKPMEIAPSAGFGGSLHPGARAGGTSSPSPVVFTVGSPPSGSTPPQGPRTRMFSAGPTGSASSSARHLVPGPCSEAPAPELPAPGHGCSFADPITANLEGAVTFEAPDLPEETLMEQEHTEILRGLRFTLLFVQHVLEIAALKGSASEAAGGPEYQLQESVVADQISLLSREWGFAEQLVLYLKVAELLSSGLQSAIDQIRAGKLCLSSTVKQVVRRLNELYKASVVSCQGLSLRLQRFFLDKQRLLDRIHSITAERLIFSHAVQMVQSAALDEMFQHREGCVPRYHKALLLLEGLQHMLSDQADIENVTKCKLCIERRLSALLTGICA
# The depositor's hits bear a star; nt = no result shown; ! = not active in a repeat.
SMILES,ASK1 primary,ULK1 inh
c1cncc(CNc2nc(Nc3ccc4c(c3)OCO4)c3ncn(-c4ccsc4)c3n2)c1,29,53*
CN[C@@H]1C(O)[C@@H](O[C@@H]2[C@@H](O)[C@H](O[C@H]3OC(CN)=CC[C@H]3N)[C@@H](N)C[C@H]2N)OC[C@]1(C)O (some centres undefined),nt,2
O=C(Cc1ccc2c(c1)OCO2)Nc1cc(Nc2ccccc2-c2ncn[nH]2)c(C(F)(F)F)cn1,-2,-18
CCN(CC)C(=O)C1CCCN(c2nc(Nc3ccccc3)c3ncn(-c4ccccc4)c3n2)C1 (centres undefined),3,2
CNC(=O)c1cc(F)ccc1Nc1cc(Nc2cc(-c3cncnc3)nc(C)n2)ncc1C(F)(F)F,9,58*
COc1cc(Nc2cc(Nc3ccncn3)ncn2)cc(OC)c1OC,1,43*
FC(F)(F)c1cccc(CNc2nc(NC3CCN(Cc4ccccc4)CC3)nc3c2ncn3-c2ccccc2)c1,8,7
CN(C)CCOC(c1ccccc1)c1ccc(Br)cc1 (centres undefined),nt,7
Cc1ncn(-c2ccc(Nc3ncc4cccc(-c5cccnc5)c4n3)cc2)n1,9,10
NC(=O)c1ccc(Nc2ncc(Cl)c(-c3ccccc3)n2)cc1,9,31
CC(=O)c1cccc(-c2nc(NCCCN3CCCC3=O)c3ncn(-c4ccccc4)c3n2)c1,12,-16
COc1ccc2c(c1)CC(c1nc3c(OC)cc(-c4cn[nH]c4)cc3c(=O)[nH]1)CO2 (centres undefined),-14,-5
NC(=O)c1cnc(-c2cccc(N)c2)s1,-3,2
Cc1nc(Nc2cc(Nc3ccccc3S(=O)(=O)NC(C)C)c(C(F)(F)F)cn2)cc(-c2cncnc2)n1,-1,45*
Cc1ncn(-c2ccc(N(CC3CC3)c3ncc4cccc(-c5cnn(CC6CC6)c5)c4n3)cc2)n1,-6,99*
Oc1ccc(CCNc2nc(Nc3ccccc3)nc3nc[nH]c23)cc1,-26,36
COc1cc2nc(NCCN3CCOCC3)nc(Nc3ccc(N4CCOCC4)cc3)c2cc1OC,4,5
COc1cc(NC(=O)C2CCN(c3ccc(Nc4cnccn4)nn3)CC2)cc(OC)c1OC,25,16
COc1cc(NC(=O)Cc2cn(-c3ccc(Nc4cc(OC)c(OC)c(OC)c4)nn3)c3ccccc23)cc(OC)c1OC,-2,-14
O=S(=O)(O)c1cc(I)c(O)c2ncccc12,nt,45*
Cc1ncn(-c2ccc(Nc3ncc4cccc(-c5ccnc(N6CCOCC6)c5)c4n3)cc2)n1,24,16
CN1CCN(c2ccc(C(=O)Nc3ccc4[nH]ncc4c3)cn2)CC1,0,2
CN(C)CCN(Cc1ccccc1)c1nc2ccccc2o1,nt,-3
CCNc1ncc(C)c(NCCOc2ccccc2)n1,0,2
O=C(O)c1cc(O)c(O)c(O)c1,nt,-8
SMILES,ASK1 primary,ULK1 inh
CNS(=O)(=O)c1ccccc1Nc1cc(Nc2ccccc2S(=O)(=O)NC)c(C(F)(F)F)cn1,14,-21
O=C1CCCN1CCn1cnc2c(Nc3ccccc3)nc(Nc3ccc4ncccc4c3)nc21,10,10
O=C(NCc1nc2ccccc2[nH]1)c1cnc(-c2ccccc2)s1,8,0
COC(CNc1cc(-c2cncc(-c3cccs3)c2)nc(C)n1)OC,nt,8
c1cc(Cn2ccnc2)cc(Nc2nccc(-c3cncc(N4CCOCC4)c3)n2)c1,6,80*
NCC1CCCN(c2ccnc(Nc3ccc(S(N)(=O)=O)cc3)n2)C1 (centres undefined),-2,12
CCCNC(=O)c1ccc(-c2cccc(C(C)=O)c2)s1,-4,1
O=C(Nc1ccc(N2CCOCC2)cc1)c1cccc(Nc2ncccn2)c1,-26,42
NC(=O)c1ccccc1Nc1cc(NC(=O)Cc2ccc3c(c2)OCO3)ncc1C(F)(F)F,19,-23
CCN(CC)C(=O)C1CCCN(c2nc(NCc3nc4ccccc4[nH]3)c3cc(OC)c(OC)cc3n2)C1 (centres undefined),-16,49*
COc1cc2nc(Nc3cccc(N(C)C)c3)nc(NC3CC3)c2cc1OC,49*,7
N[C@@H](Cc1cc(I)c(Oc2cc(I)c(O)c(I)c2)c(I)c1)C(=O)O,nt,79*
CCOC(=O)N1CCN(c2cc(-c3cncc(-c4cccs4)c3)nc(C)n2)CC1,nt,-4
NCCc1ccc(O)c(O)c1,nt,74*
Clc1nc(NCCOc2ccccc2)c2ncn(-c3ccccc3)c2n1,2,-14
c1cc(Cn2cncn2)cc(Nc2nccc(-c3cncc(N4CCOCC4)c3)n2)c1,1,55*
Cc1ncn(-c2ccc(Nc3ncc(Cl)c(-c4ccnn4C)n3)cc2)n1,-8,64*
FC(F)(F)c1cccc(CNc2ccnc(Nc3ccc(N4CCOCC4)cc3)n2)c1,36*!,-3
Cc1cnc(Nc2ccc(-n3ccnc3)cc2)nc1NCCCN1CCCC1=O,-9,69*
CS(=O)(=O)Nc1ccc(-c2ccnc(Nc3ccc(N4CCC(O)CC4)cc3)n2)cc1,-16,75*
CNC(=O)c1ccccc1Nc1cc(Nc2ccc(C(=O)N3CCOCC3)cn2)ncc1C(F)(F)F,8,86*
Oc1c(Cl)cc(Cl)c2cccnc12,nt,27
c1cc(N2CCOCC2)ccc1Nc1nc(N2CCOCC2)nc2c1ncn2C1CCCCC1,-1,33
O=C(NCc1ccccc1)c1ccccc1Nc1ccnc(Nc2ccc(N3CCOCC3)cc2)c1,13,2
O=C(Cc1cn(-c2ccc(Nc3ccc(N4CCOCC4)cc3)nn2)c2ccccc12)Nc1ccccc1,13,10
SMILES,ASK1 primary,ULK1 inh
c1ccc2c(Nc3nc(NC4CC4)c4[nH]cnc4n3)nccc2c1,9,12
CNS(=O)(=O)c1ccccc1Nc1cc(Nc2ccc(N3CCCC3=O)cc2)ncc1C(F)(F)F,-6,50*
Cc1cnc(Nc2ccc(-n3ccnc3)cc2)nc1NCCO,-8,50*
c1cc(-c2ccc3nonc3c2)nc(Nc2ccc(N3CCOCC3)cc2)n1,14,0
CN1CCN(c2cccc(-c3ccnc(Nc4ccc(-n5ccnn5)cc4)n3)c2)CC1,19,4
Oc1ccc(Cl)c2cccnc12,nt,11
c1ccc2[nH]c(CNc3nc(Nc4ccncc4)nc4c3ncn4-c3ccsc3)nc2c1,18,49*
O=C(NC1CC1)c1cccc(-c2ccccc2)c1,1,-1
Cc1nc(C)n(-c2ccc(Nc3nccc(-c4cc(F)cc(-c5cnn(C)c5)c4)n3)cc2)n1,31,-6
O=C(Nc1ccc(N2CCOCC2)cc1)c1cnc(N2CCN(c3ccccn3)CC2)s1,0,-6
CC(C)n1cnc2c(Nc3ccccc3)nc(Nc3ccncn3)nc21,-5,50*
COc1ccc(CCNc2nc(Nc3ccccc3)nc3nc[nH]c23)cc1,22,4
COc1cc(Nc2ncc(C)c(NCCOc3ccccc3)n2)cc(OC)c1OC,5,63*
O=C(CSc1nc2ccc(NC(=O)c3ccccc3)cc2s1)NCC1CCCO1 (centres undefined),nt,-2
COc1cc(Nc2ncc(C)c(NC3CC3)n2)cc(OC)c1OC,20,65*
Cc1ncn(-c2ccc(Nc3nccc(-c4ccc(C#N)c(N5CCCC5)c4)n3)cc2)n1,-4,-9
Cc1cc2c(NC3CCCN(C(=O)C(O)c4ccc(Cl)cc4)C3)cccc2nn1 (centres undefined),-18,52*
c1nc(NCCN2CCOCC2)cc(NCCN2CCOCC2)n1,-3,-4

# Assay outcomes from PubChem.
